Data on 72 compounds can be found in ChEMBL document CHEMBL4513216, “Probing the Open Global Health Chemical Diversity Library for Multistage-Active Starting Points for Next-Generation Antimalarials” (ACS Infect Dis, 2020).

In all, about 69,000 compounds went through this assay and about 8,600 (12%) showed an effect of 50% or more. The full list was thinned out, with strong results kept by preference.

The experiment deals with Plasmodium berghei. As to the kind of experiment: Screen against P. berghei liver stage (PbLuc), transformed with Luciferase, at 10uM. The conditions noted are these: tested at 10 uM. The class given is functional, HepG2.
Turning to `CCn1c(NCc2ccccn2)nc2c(C)nn(C)c2c1=O`, the INHIBITION was 18.4%.

`CS(=O)(=O)c1nccn1Cc1ccc(C(N)=O)cc1`: the INHIBITION is 19.2%.

With `O=S(=O)(Cc1ccccc1)CC(O)Cn1cccn1` (configuration not stated), the INHIBITION was 34%.

As to `CC(C)CN1CCC2(CCN(Cc3ccoc3)CC2)C1=O`, the INHIBITION worked out at 50.7%.

On to `Cc1ccoc1C(=O)N1C[C@@H](N2CCN(C)CC2)[C@H]2OCCC[C@H]21`, for which the INHIBITION was determined as -26.5%.

On to `c1cnc(-c2noc(C3CN(Cc4ccc5c(c4)CCO5)C3)n2)cn1`, for which the INHIBITION is given as 58.5%.

Take `Cc1cc(C(=O)NCC(C)C)nn1C`: the INHIBITION stood at 37.9%.

Take `CC(C)(C)c1cn(CC2CCCN(c3cnc4ccccc4n3)C2)nn1` (configuration not stated): the INHIBITION amounted to 89.6%.

For `CC(C)c1nc(CNc2ccc(N3CCC(CO)CC3)cn2)cs1`, the INHIBITION is recorded as 13%.

For the compound `Cc1nn(C)c(C)c1CC(=O)N1CCCC(n2ccnc2C)C1` (configuration not stated), the INHIBITION is on record as 23.7%.

For `C[C@@H]1CN(Cc2cc3ccccc3n2C)CC[C@@]1(O)C1CC1`, the INHIBITION is recorded as 8.7%.

`CC(=O)N1CCN(C(=O)NC(C)C)CC2(CC(=O)N(C)C2)C1` (configuration not stated): the INHIBITION amounted to -3.52%.

In the case of `CCS(=O)(=O)N1Cc2ccnn2CC(c2nc(C)no2)C1` (configuration not stated), the INHIBITION is listed as -5.63%.

For `CC(=O)N1C[C@@H](c2ccsc2)[C@@H]2CN(CC3CCCCC3)CC[C@@H]21`, the INHIBITION is 30.8%.

For the compound `CCn1ncc2c1CCCC2NCc1ccc2c(c1)OCCO2` (configuration not stated), the INHIBITION turned out to be 1.51%.

Take `Cc1cc(C)nc(Nc2cc(C)nc(C3CCN(C(C)C)C3)n2)n1` (configuration not stated): the INHIBITION is given as 11.685%.

Regarding `O=C(c1cnco1)N1CCC(Cc2cccc3ncccc23)CC1`, the INHIBITION turned out to be 44.9%.

On to `O=c1[nH]ncc(NCCOc2ccc3c(c2)OCO3)c1Cl`, for which the INHIBITION is reported as 20.3%.

For the compound `Cc1nc(N2CCCC2)ncc1-c1cc(O)nc(N2CCN(C)CC2)n1`, the INHIBITION is reported as 20.1%.

Turning to `C1Cc2nc(CCNc3nc(C4CC4)nc4c3CCNCC4)sc2C1`, the INHIBITION is recorded as 64.8%.

Regarding `CCN(CC)C1COc2ccc(Br)cc2C1=O` (configuration not stated), the INHIBITION was found to be 39.7%.

For `CCNC(c1cccnc1)c1ccc(F)cc1F` (configuration not stated), the INHIBITION came to 30.6%.

As for `Cc1nc(C(=O)N2CCCC(c3cc(C(F)(F)F)[nH]n3)C2)c[nH]1` (configuration not stated), the INHIBITION was determined as 33.8%.

For the compound `Cc1nc(CN(C)C2CCN(CCCOc3ccccc3C)C2)no1` (configuration not stated), the INHIBITION came out at 27.4%.

On to `COC1CCC[C@@H]2CN(Cc3csc(C)n3)C[C@H]12` (some centres not stated), for which the INHIBITION was 40.3%.

For the compound `O=C(NCc1ccncc1)C1CN(c2nc3ccccc3s2)CCN1` (configuration not stated), the INHIBITION turned out to be 30.4%.

Take `COc1c(CNCCc2c[nH]c3cc(F)ccc23)c(C(C)C)nn1C`: the INHIBITION is recorded as 44.2%.

As to `COc1ccccc1OC1CCN(c2nc(N)nc3[nH]cnc23)CC1`, the INHIBITION is -18.8%.

As to `Cc1nc(CC2CCN(Cc3ccc(CCC(C)(C)O)cc3)CC2)no1`, the INHIBITION is 60.7%.

`COc1cc(N2CCCn3cnc(COC(C)C)c3C2)ncn1`: the INHIBITION is 48.2%.

On to `COc1cc(N2CCC3(CCN(Cc4cccnc4)C3=O)C2)ncn1` (configuration not stated), for which the INHIBITION was 91%.

As for `O=C(O)CC1COCCN1CCCc1ccccc1` (configuration not stated), the INHIBITION was found to be 56.2%.

Take `C=C(C)COc1cccc(CNC(CC)c2ccnn2C)c1` (configuration not stated): the INHIBITION was 66.6%.

As for `CCn1c(CN2CCN(C(=O)C3CCC3)CC2)nc2c(F)cccc21`, the INHIBITION is 18.04%.

For the compound `c1cnc(NCc2ncn3c2CN(Cc2cccnc2)CCC3)nc1`, the INHIBITION is 36.1%.

Consider `COCCN1C(=O)C[C@@H]2[C@H]1CCN2C(=O)c1ccc[nH]1`, for which the INHIBITION was -14.4%.

As to `O=S(=O)(C1CC1)N1CCc2ncnc(-c3ccncc3)c2CC1`, the INHIBITION was determined as 12.1%.

On to `CC(Cn1cccn1)NC(=O)NCCc1cnn(C)c1` (configuration not stated), for which the INHIBITION is listed as 49.6%.

Regarding `CCN(Cc1ccncc1)C1CCN(c2ccccc2)C1=O` (configuration not stated), the INHIBITION was -13.1%.

Regarding `c1ccc(-c2nnc(CN3CCCC(Cn4cncn4)C3)o2)cc1` (configuration not stated), the INHIBITION is on record as 9.31%.

Consider `NC(=O)c1ccc(CN2CCCC(N3CCCC3)C2)cc1` (configuration not stated), for which the INHIBITION is -3.95%.

With `O=C1CC(NCc2cnc(-c3cccs3)nc2)CN1c1ccccc1` (configuration not stated), the INHIBITION is given as 8.92%.

For the compound `Cc1ncsc1C(=O)NC1CCN(Cc2cccc3c2OCCO3)CC1`, the INHIBITION is reported as 33.8%.

For `Cc1nnc(SCCCNC(=O)Cc2ccc3c(c2)OCO3)s1`, the INHIBITION is recorded as 40.9%.

On to `CN(CCCc1cnn(C)c1)C(=O)C1CCN(C(=O)C2CCC2)CC1`, for which the INHIBITION turned out to be 38.7%.

For the compound `O=C(c1c2c(NCC3CC3)ncnc2n2ccccc12)N1CCOCC1`, the INHIBITION is 50.7%.

Regarding `CCCN(Cc1ccccc1)Cn1nc(C)c2c(C)onc2c1=O`, the INHIBITION came to 49.9%.

Consider `O=C(c1ccc(N2CCCCCC2)nn1)N1CCc2ccccc21`, for which the INHIBITION is recorded as -30%.

Take `CNC(=O)c1nc(COc2ccc3c(c2)OCO3)no1`: the INHIBITION is reported as 53.7%.

With `Cc1nc(N2CCCN(C(=O)c3ccsc3)CC2)c2cnn(C)c2n1`, the INHIBITION is 14.4%.

Take `O=C(Cc1n[nH]c2ccccc12)N1CCCC1Cn1cccn1` (configuration not stated): the INHIBITION is on record as 24%.

On to `Cc1ccccc1S(=O)(=O)NC(=O)C1(c2ccccc2)CCC1`, for which the INHIBITION is listed as 35.2%.

As for `O=S(=O)(NC[C@]12COC[C@H]1CN(c1ncc(F)cn1)C2)C1CC1`, the INHIBITION is reported as -15.6%.

With `CC(=O)N1CCc2ncn(C)c2C1C(=O)N1CCCC1` (configuration not stated), the INHIBITION was 45.8%.

As to `CN(C(=O)c1cccn1C)C1CCC(NC(=O)OC(C)(C)C)CC1` (configuration not stated), the INHIBITION amounted to 22.3%.

For the compound `CCCc1nc(CN(CC)C(=O)c2onc3ccccc23)no1`, the INHIBITION is reported as -14.1%.

On to `O=C(CCN1C(=O)CCC1=O)Nc1ccc(OCC(F)(F)F)nc1`, for which the INHIBITION came to 39.4%.

For `CCCc1cnc(C)nc1N1CCC(Cc2ccc(CO)cc2)C1` (configuration not stated), the INHIBITION was 75%.

As for `FC(F)(F)CCc1ccnc(N2CCN(CCc3ccncc3)CC2)n1`, the INHIBITION is reported as 66.1%.

Regarding `Cc1ccc(N2CCN(CC3CC3)C3(CCN(C(C)C)CC3)C2=O)cn1`, the INHIBITION is given as 27.5%.

`CC(C)N(Cc1ccccc1)Cc1csc(-c2ncccn2)n1`: the INHIBITION is on record as -50.2%.

Consider `Cc1cccc(S(=O)(=O)NCC2CCN(c3cnccn3)CC2)c1`, for which the INHIBITION turned out to be -87.6%.

Consider `CCc1nc2ccccc2n1C(CC)C(=O)N(C)Cc1noc(C)n1` (configuration not stated), for which the INHIBITION worked out at 31.1%.

For `O=C(CN1CCN(CC(O)C2CC2)CC1)NCc1ccccc1Cl` (configuration not stated), the INHIBITION came to 17.6%.

As for `CC(c1nc(C2CC2)no1)N1CCN(Cc2noc(C3CC3)n2)CC1` (configuration not stated), the INHIBITION is recorded as 51.1%.

For the compound `COCCN(C)C(C)c1cccc(S(N)(=O)=O)c1` (configuration not stated), the INHIBITION is listed as -29.8%.

Turning to `Cc1nc(C)c(C(=O)N2C[C@@H](C(=O)O)[C@H](C3CC3)C2)s1`, the INHIBITION worked out at 76.9%.

For `Cc1noc(C)c1CN1CCc2ncnc(-c3ccccc3)c2CC1`, the INHIBITION is recorded as 53%.

In the case of `CNc1nc(N2CCN(C)C(CCO)C2)nc2c1CCC2` (configuration not stated), the INHIBITION is 23.5%.

As to `CN1CCN(C[C@@H]2CN(Cc3c(Cl)cncc3Cl)C[C@@H]2CO)CC1`, the INHIBITION amounted to -56.2%.

As for `c1ccc(CN2CCC3(CC2)CC(Oc2cccnc2)C3)nc1`, the INHIBITION amounted to 31.2%.

On to `c1cnc(N2CCN3C[C@H](Oc4cncnc4)C[C@H]3C2)nc1`, for which the INHIBITION worked out at 34.5%.
